# Laboratory results published in the antibiotic and cytotoxicity screens of Wong et al. (2023).
# Screen size: about 39,000 compounds; about 1,500 (3.8%) were called active. The list comes from a sample in which actives are over-represented; it also holds similar structures and randomly drawn compounds.
# Test system: HSkMC (human skeletal muscle cells)
# Experiment: cytotoxicity call (relative viability < 0.9)
# Conditions: 10 µM
row,Compound,cytotoxicity call
1,CON(C)c1nc(Oc2ccc(=O)[nH]n2)nc(N(C)C)n1,inactive
2,C[C@@H]1CN([C@H](C)CO)C(=O)c2cc(NC(=O)Nc3cccc4ccccc34)ccc2O[C@@H](C)CCCCO[C@@H]1CN(C)Cc1ccccc1,inactive
3,OCc1ccc2c(c1)OCCO2,inactive
4,Cc1noc(C)c1NC(=O)Nc1ccc2c(c1)C(=O)N([C@@H](C)CO)C[C@@H](C)[C@@H](CN(C)Cc1ccc(Oc3ccccc3)cc1)O2,inactive
5,C[C@H]1CN([C@@H](C)CO)C(=O)c2cc(C#CC3(O)CCCC3)cnc2O[C@@H]1CN(C)C(=O)Cc1ccncc1,inactive
6,C[C@@H]1CN([C@H](C)CO)C(=O)c2cc(NS(C)(=O)=O)ccc2O[C@@H]1CN(C)C(=O)Nc1ccc(C(F)(F)F)cc1,inactive
7,COc1ccc(S(=O)(=O)N2C[C@H](O)COC[C@@H]3O[C@H](CC(=O)N[C@@H]4CCN(Cc5ccccc5)C4)CC[C@H]32)cc1,inactive
8,C[C@@H]1CCCCO[C@H](CN(C)CC2CCCCC2)[C@H](C)CN([C@@H](C)CO)C(=O)c2cc(NC(=O)Nc3ccccc3)ccc2O1,inactive
9,Cc1ccc(S(=O)(=O)N(C)C[C@@H]2OCCCC[C@H](C)Oc3ccc(NS(=O)(=O)c4ccc(Cl)cc4)cc3C(=O)N([C@@H](C)CO)C[C@H]2C)cc1,inactive
10,C[C@@H]1CN([C@@H](C)CO)C(=O)c2cc(NS(=O)(=O)c3ccc(Cl)cc3)ccc2O[C@@H](C)CCCCO[C@H]1CN(C)C(=O)c1ccncc1,inactive
11,COC1CC(OC2C(C)OC(OC3C(C)=CCC4CC(CC5(C=CC(C)C(C6CCCCC6)O5)O4)OC(=O)C4C=C(C)C(O)C5OCC(=CC=CC3C)C45O)CC2OC)OC(C)C1O (stereo not drawn),inactive
12,COCC#Cc1cnc2c(c1)C(=O)N([C@@H](C)CO)C[C@@H](C)[C@@H](CN(C)S(=O)(=O)c1cn(C)cn1)O2,inactive
13,O=C(C[C@@H]1C=C[C@H](NC(=O)Nc2ccc3c(c2)OCO3)[C@H](CO)O1)NCCCN1CCOCC1,inactive
14,Cn1nnnc1SCC(=O)Nc1ncccn1,inactive
15,CC(C)c1onc(-c2c(Cl)cccc2Cl)c1COc1ccc(C=Cc2cccc(C(=O)O)c2)c(Cl)c1,inactive
16,COC(=O)[C@@H](Cc1ccc(-n2cc(-c3ccc(C(=O)NO)s3)nn2)cc1)N1CC2=C[C@H](C3CC3)n3c(=O)n(C)c(=O)n3[C@@H]2[C@H]1[C@H](O)Cc1ccccc1,inactive
17,COc1ccc(-c2cn(CCNC(=O)[C@H](Cc3ccccc3)NS(=O)(=O)c3ccc(C)cc3)nn2)cc1OC,inactive
18,COc1ccc(C[C@@H](N)C(=O)N[C@@H]2[C@@H](O)[C@@H](n3cnc4c(N(C)C)ncnc43)O[C@@H]2CO)cc1,active
19,C[C@@H]1CN([C@H](C)CO)C(=O)c2ccccc2-c2ccccc2CO[C@@H]1CN(C)C(=O)Nc1cccc(C(F)(F)F)c1,inactive
20,C[C@@H]1CN([C@H](C)CO)C(=O)c2cc(NC(=O)Nc3ccc4c(c3)OCO4)ccc2O[C@@H](C)CCCCO[C@@H]1CN(C)Cc1ccc(C(F)(F)F)cc1,inactive
21,COCC(=O)Nc1ccc2c(c1)OC[C@@H](C)N(C(=O)c1ccccc1F)C[C@H](C)[C@@H](OC)CN(C)C2=O,inactive
22,COc1c(C)cnc2c1c(=O)n(CC(N)=O)c(=O)n2C,inactive
23,Cc1ccc(S(=O)(=O)Nc2ccc3c(c2)C(=O)N([C@H](C)CO)C[C@@H](C)[C@@H](CN(C)S(C)(=O)=O)OCCCC[C@H](C)O3)cc1,inactive

row,Compound,cytotoxicity call
1,C[C@@H]1CN([C@@H](C)CO)C(=O)Cc2cc(NC(=O)CCCN(C)C)ccc2O[C@H]1CN(C)S(=O)(=O)c1ccccc1,inactive
2,CCS(=O)(=O)Nc1ccc2c(c1)C(=O)N(C)[C@H]1CC[C@@H](CC(=O)N[C@H]3CCN(Cc4ccccc4)C3)O[C@@H]1CO2,inactive
3,Cc1ccc(S[C@]2(C(=O)NC(C)C)CC(=O)N(Cc3ccccc3C(F)(F)F)[C@@H]2c2ccc(CO)cc2)cc1,inactive
4,C[C@H](CO)N1C[C@H](C)[C@H](CN(C)Cc2ccncc2)Oc2ccc(NC(=O)Nc3ccc(C(F)(F)F)cc3)cc2CC1=O,inactive
5,C[C@@H]1CN([C@@H](C)CO)C(=O)c2cccc(NC(=O)Nc3ccccc3)c2O[C@@H]1CN(C)C(=O)Nc1ccc(C(F)(F)F)cc1,inactive
6,Cc1noc(C)c1NC(=O)Nc1ccc2c(c1)C(=O)N([C@@H](C)CO)C[C@@H](C)[C@H](CN(C)C(=O)Nc1cccc3ccccc13)OCCCC[C@@H](C)O2,active
7,C[C@H]1CCCCO[C@H](CN(C)C(=O)Nc2ccc3c(c2)OCO3)[C@@H](C)CN([C@@H](C)CO)C(=O)c2cc(NS(=O)(=O)c3ccccc3)ccc2O1,inactive
8,COCC#Cc1cnc2c(c1)C(=O)N([C@H](C)CO)C[C@H](C)[C@@H](CN(C)C(=O)Nc1ccccc1OC)O2,inactive
9,C[C@@H]1CN([C@H](C)CO)C(=O)Cc2cc(NC(=O)Cc3cn(C)c4ccccc34)ccc2O[C@H]1CN(C)Cc1ccc(-c2ccccc2)cc1,active
10,C[C@H](CO)N1C[C@H](C)[C@H](CN(C)Cc2cccc(C(F)(F)F)c2)Oc2ncc(/C=C/c3ccccc3)cc2C1=O,active
11,COc1ccc(NC(=O)Nc2cccc3c2O[C@@H](CN(C)C(=O)Nc2cccc4ccccc24)[C@@H](C)CN([C@@H](C)CO)C3=O)cc1,inactive
12,COc1ccc(S(=O)(=O)Nc2ccc3c(c2)CC(=O)N([C@H](C)CO)C[C@H](C)[C@@H](CN(C)Cc2ccc(-c4ccccc4)cc2)O3)cc1,inactive
13,C[C@@H]1CCCCO[C@@H](CN(C)C(=O)Nc2ccccc2)[C@@H](C)CN([C@H](C)CO)C(=O)c2cc(NS(=O)(=O)c3ccccc3)ccc2O1,inactive
14,COc1ccc(S(=O)(=O)N(C)C[C@H]2Oc3c(NC(=O)Nc4c(C)noc4C)cccc3C(=O)N([C@@H](C)CO)C[C@H]2C)cc1,inactive
15,C[C@@H]1CN([C@@H](C)CO)C(=O)Cc2cc(NC(=O)Nc3ccc(C(F)(F)F)cc3)ccc2O[C@@H]1CN(C)Cc1ccccc1,active
16,C[C@@H]1CN([C@H](C)CO)C(=O)c2cccc(NS(=O)(=O)c3cn(C)cn3)c2O[C@H]1CN(C)C(=O)Nc1ccc2c(c1)OCO2,inactive
17,C[C@H](CO)N1C[C@H](C)[C@@H](CN(C)C(=O)Cc2ccncc2)Oc2cc(C#CC3CCCCC3)ccc2S1(=O)=O,inactive
18,CC1CC(OC(=O)c2ccccc2O)CC(C)(C)C1 (stereo not drawn),active
19,Cc1noc(C)c1NC(=O)Nc1ccc2c(c1)CC(=O)N([C@@H](C)CO)C[C@H](C)[C@H](CN(C)S(=O)(=O)c1cn(C)cn1)O2,inactive
20,Cc1ccc(S(=O)(=O)Nc2ccc3c(c2)C(=O)N([C@@H](C)CO)C[C@@H](C)[C@@H](CN(C)Cc2ccc(C(F)(F)F)cc2)OCCCC[C@@H](C)O3)cc1,active
21,C[C@@H]1CCCCO[C@@H](CN(C)CC2CCCCC2)[C@H](C)CN([C@H](C)CO)C(=O)c2cc(NC(=O)Nc3ccc(F)cc3)ccc2O1,inactive
22,COc1ccc2c3c([nH]c2c1)[C@H](CO)N(CC1CCCC1)C[C@]13CCN(CC1)C(=O)c1ccc(cc1)F,active
23,Cc1noc(C)c1NC(=O)N(C)C[C@@H]1OCCCC[C@@H](C)Oc2ccc(NC(=O)NC3CCCCC3)cc2C(=O)N([C@@H](C)CO)C[C@H]1C,inactive

row,Compound,cytotoxicity call
1,COc1c(OCCCN2CCOCC2)ccc2c1N=C(NC(=O)c1cnc(N)nc1)N1CCN=C21,inactive
2,Cc1ccc(S(=O)(=O)Nc2ccc3c(c2)CC(=O)N([C@H](C)CO)C[C@H](C)[C@@H](CN(C)Cc2ccc(Oc4ccccc4)cc2)O3)cc1,inactive
3,COc1ccc(S(=O)(=O)N(C)C[C@H]2Oc3ccc(NC(=O)Cc4ccccc4)cc3C(=O)N([C@H](C)CO)C[C@@H]2C)cc1,active
4,CCOC(=O)[C@H]1C/C=C/C[C@H](C(=O)OCC)C(=O)O[C@H]2[C@@H](OC)O[C@H](CO)[C@@H](OC(=O)c3ccc(Br)cc3)[C@@H]2OC1=O,inactive
5,COC(=O)C1=C(C)NC(C)=C(C(=O)OCCN(C)Cc2ccccc2)C1c1cccc([N+](=O)[O-])c1.Cl (stereo not drawn),inactive
6,Cc1noc(C)c1NC(=O)Nc1ccc2c(c1)C(=O)N([C@@H](C)CO)C[C@H](C)[C@H](CN(C)Cc1ccc3c(c1)OCO3)OCCCC[C@H](C)O2,inactive
7,C[C@@H]1CN([C@H](C)CO)C(=O)c2cc(NC(=O)Cn3cnnn3)ccc2O[C@@H]1CN(C)Cc1ccc(Oc2ccccc2)cc1,inactive
8,C[C@H]1CCCCO[C@H](CN(C)Cc2ccc(Cl)c(Cl)c2)[C@@H](C)CN([C@@H](C)CO)C(=O)c2cc(NS(=O)(=O)c3ccccc3)ccc2O1,inactive
9,COc1ccc(S(=O)(=O)Nc2ccc3c(c2)CC(=O)N([C@H](C)CO)C[C@@H](C)[C@@H](CN(C)Cc2ccc(Oc4ccccc4)cc2)O3)cc1,active
10,COc1ccc(CN(C)C[C@H]2Oc3c(NC(=O)c4ccc(-c5nccs5)cc4)cccc3C(=O)N([C@@H](C)CO)C[C@@H]2C)cc1,inactive
11,COc1ccc(S(=O)(=O)Nc2ccc3c(c2)C(=O)N([C@H](C)CO)C[C@H](C)[C@H](CN(C)Cc2ccccc2)OCCCC[C@H](C)O3)cc1,inactive
12,C[C@H](CO)N1C[C@H](C)[C@@H](CN(C)S(=O)(=O)c2cccs2)Oc2ccc(NS(=O)(=O)c3cccs3)cc2CC1=O,inactive
13,C=CCC[C@@H](Cc1ccc(F)cc1)C(=O)OC[C@H](Cc1c[nH]c2ccccc12)NC(=O)[C@H](CC=C)CC(=O)N(CCO)Cc1ccccc1,inactive
14,COc1ccc(NC(=O)Nc2cccc3c2O[C@H](CN(C)Cc2ccc(-c4ccccc4)cc2)[C@@H](C)CN([C@@H](C)CO)C3=O)cc1,active
15,CS(=O)(=O)N1C[C@H]2COC[C@@]2(C(=O)NCc2ccccn2)C1,inactive
16,COc1ccc(NC(=O)Nc2ccc3c(c2)C(=O)N([C@@H](C)CO)C[C@H](C)[C@@H](CN(C)Cc2ccc(C(F)(F)F)cc2)OCCCC[C@@H](C)O3)cc1,inactive
17,CC(C)(O)C#Cc1ccc([C@H]2[C@H](CO)N3CCCCN(S(C)(=O)=O)C[C@@H]23)cc1,inactive
18,COc1ccc2c3c([nH]c2c1)[C@H](CO)N(C[C@]13CCN(CCc2ccccc2)CC1)C(=O)CN1CCOCC1,inactive
19,O=C1CN(S(=O)(=O)Cc2ccccc2)C[C@@H]2[C@H](c3ccc(C#Cc4cccc(F)c4)cc3)[C@H](CO)N12,inactive
20,C[C@@H]1CN([C@H](C)CO)C(=O)c2cc(NC(=O)CCCCCC(=O)Nc3ccccc3N)ccc2O[C@H]1CN(C)Cc1ccc(-c2ccccc2)cc1,active
21,C[C@H](NC(=O)C[C@H]1C[C@H]2c3cc(NC(=O)Nc4ccc(C(F)(F)F)cc4)ccc3O[C@H]2[C@H](CO)O1)c1ccccc1,inactive
22,C[C@@H]1CN([C@H](C)CO)C(=O)Cc2cc(NC(=O)CCC(F)(F)F)ccc2O[C@H]1CN(C)Cc1ccc(Cl)c(Cl)c1,inactive
